The whole screen tested about 52,000 compounds, of which about 4,300 (8.3%) were called active. The sample as a whole holds a higher share of actives than the screen did. A number with no mark means an inactive call. No stated cut-off is given here; in the data, active means survival mostly below about 52% (no sharp cut-off); inactive means mostly above about 56%.
The compounds below were run on DeltatarO mutant (assay: growth inhibition of S. aureus wild type versus tarO mutant, primary screen, teichoic acid synthesis inhibitors, RN4220, OD600 (AID 463173)). Details: OD600, 18 h, hits give low values, screened at 18.75 µg/mL (by protocol).

Row | Compound | survival
1 | CCOc1ccc(C(=O)Nc2ccc(OCc3cc(=O)n4cccc(C)c4n3)cc2)cc1 | 55%
2 | O=c1c2ccccc2nc(-c2ccc(Cl)cc2)n1CCCOc1ccccc1F | 57%
3 | Nc1ccc2nc(SCCOc3ccccc3)sc2c1 | 88%
4 | c1coc(-c2nc3ccccn3c2Nc2ccc3c(c2)OCCO3)c1 | 53% (active)
5 | CCn1c(=O)cc(OCC(=O)NCc2ccc(F)cc2Cl)c2ccccc21 | 105%
6 | CCOc1ccc(C(=O)c2oc3ccccc3c2NC(=O)Cc2coc3cc(C)cc(C)c23)cc1 | 100%
7 | COc1ccc(CCNC(=O)c2cc(-c3ccccc3)nc3ccccc23)cc1OC | 58%
8 | CCOC(=O)c1ccc(NC(=O)CC2C(=O)OCCN2CC)cc1 (stereo not given) | 61%
9 | O=C(CSc1nnc(-c2ccc(Cl)cc2)o1)Nc1ccc(F)cc1 | 69%
10 | CCOc1ccc(Nc2nc3ccccc3c3nnc(CC)n23)cc1 | 62%
11 | COC(=O)C1=C(C)NC(=O)C1(NC(=O)c1cc(OC)c(OC)c(OC)c1)C(F)(F)F (stereo not given) | 54%
12 | Cc1ccc2[nH]c(=O)c(CN(Cc3ccccc3)C(=O)c3ccco3)cc2c1 | 103%
13 | CCOC(=O)CSc1ncnc2sc3c(c12)CCC3 | 96%
14 | CCc1cnc2c(c1SC(C(C)=O)C(=O)N(C)C)c(=O)n(C)c(=O)n2C (stereo not given) | 95%
15 | OC(COc1ccc(Cl)cc1Cl)CN1CCCCC1 (stereo not given) | 70%
16 | Cc1c(CN2CCOCC2)c(=O)n(-c2ccccc2)n1C | 87%
17 | COc1ccc(NC(=O)Cn2nc(C)c3nn(-c4ccc(Cl)cc4)c(C)c3c2=O)cc1 | 85%
18 | Cc1cccc(-n2ncc3c(N4CCCC(C)C4)ncnc32)c1 (stereo not given) | 84%
19 | CCC(CC)C(=O)N1CCc2cc(OC)c(OC)cc2C1COc1ccc2c(C)cc(=O)oc2c1 (stereo not given) | 83%
20 | Cc1ccc(-c2nc3cc(NC(=O)c4cc5ccccc5o4)ccc3o2)cc1 | 72%

Row | Compound | survival
21 | CCN1CCN(c2ccc(NC(=O)COc3ccccc3)cc2)CC1 | 106%
22 | Cc1ccc(OCC(=O)Nc2ccc(Cl)c(-c3nc4ccccc4[nH]3)c2)cc1C | 43% (active)
23 | CCOc1ccc(-n2c(CCC(=O)O)ccc2-c2ccc(Br)cc2)cc1 | 48% (active)
24 | CCC1CN(C(=O)N2CCC(C(=O)NCCc3ccc(OC)c(OC)c3)CC2)c2ccccc2O1 (stereo not given) | 74%
25 | CCOc1ccc2nc(NC(=O)c3cc(=O)c4ccc(C)cc4o3)sc2c1 | 25% (active)
26 | COCCNC(=O)C1CC(=O)N(c2ccc(C)cc2)C1 (stereo not given) | 82%
27 | Cc1ccc2oc(C(=O)N(Cc3ccc(N(C)C)cc3)CC3CCCO3)c(C)c2c1 (stereo not given) | 93%
28 | CCOC(=O)c1c(C)[nH]c(C)c1S(=O)(=O)NCC(=O)Nc1cccc(SC)c1 | 66%
29 | CCOC(=O)c1c(C)[nH]c(C)c1S(=O)(=O)N1CCCC(C(=O)N2CCN(c3ccccc3F)CC2)C1 (stereo not given) | 84%
30 | CCCCC(=O)Nc1cc(-c2nc3ccccc3o2)ccc1OC | 7% (active)
31 | CCS/C=C/C#CC1(O)CCCCC1 | 90%
32 | Cc1ccccc1OCCCCn1nnc2sc3c(c2c1=O)CCC(C)C3 (stereo not given) | 65%
33 | CN1CCN(CCC(=O)Nc2ccc(Cl)cc2)CC1 | 61%
34 | CCc1ccccc1NC(=O)C(=O)c1cc(C)n(-c2ccccc2F)c1C | 87%
35 | Cc1ccc(-n2nc(CO)c(C(=O)NC(C)c3ccccc3)n2)cc1C (stereo not given) | 41% (active)
36 | CCOc1ccccc1N(CC)C(=O)Cn1ncc2c1-c1ccccc1OC2 | 62%
37 | CCC(Nc1ccc(-c2nc(-c3ccco3)no2)cc1[N+](=O)[O-])c1ccccc1 (stereo not given) | 53%
38 | CCN1CCN(Cc2c(C)[nH]c3c(C)cc(C)cc3c2=O)CC1 | 59%
39 | Cc1cc2nc(-c3cccc(NC(=O)c4cccc5ccccc45)c3)oc2cc1C | 57%
40 | COc1ccc(C(=O)Nc2ccc3nc4c(c(Nc5ccccc5OC)c3c2)CCCC4)c(OC)c1 | 48% (active)

Row | Compound | survival
41 | O=S(=O)(c1ccc(Br)cc1)N1CCOCC1 | 94%
42 | Cc1ccccc1C(=O)Nc1sc2c(c1C(=O)NCc1ccco1)CCC(C(C)(C)C)C2 (stereo not given) | 109%
43 | CCc1ccc(NC(=O)C2CCC(CNS(=O)(=O)c3cccs3)CC2)cc1 (stereo not given) | 94%
44 | Cc1ccc2nc(-c3ccc(NC(=O)COc4ccccc4C(C)(C)C)cc3)sc2c1 | 114%
45 | CCOC(=O)c1cccc(NC(=O)c2cnn(-c3ccccc3)c2-n2cccc2)c1 | 80%
46 | Cc1cc(NS(=O)(=O)c2ccc3nc(-c4ccccc4)[nH]c3c2)ccc1Br | -2% (active)
47 | CCCCN(CCCNC(=O)c1c(C)oc2nc[nH]c(=O)c12)Cc1ccccc1 | 53% (active)
48 | Cc1ccccc1OCc1nnc(SCC(=O)N(Cc2ccccc2)C(C)(C)C)o1 | 59% (active)
49 | Cc1ccc(-c2onc(C)c2C)cc1S(=O)(=O)N1c2ccccc2CC1C (stereo not given) | 79%
50 | O=C1[C@@H]2CSC(c3ccc(C(F)(F)F)cc3)N2C(=O)N1c1ccccc1 (stereo not given in full) | 81%
51 | CCOC(=O)c1c(NC(=O)c2ccc(S(=O)(=O)N(CCOC)CCOC)cc2)sc2c1CC(C)(C)NC2(C)C | 78%
52 | C=C(C)CSc1nc2sc3c(c2c(=O)n1-c1ccccc1)CCC(C)C3 (stereo not given) | 84%
53 | CCOc1ccc(C2=NC(c3ccc(OC)cc3)=Nc3ccc(Cl)cc3N2)cc1 | 71%
54 | Cc1ccccc1Nc1nnc(-c2ccc(C)c(S(=O)(=O)N3CCOCC3)c2)c2ccccc12 | 85%
55 | COc1ccc(NC(=O)Cn2c(=O)n(Cc3nc(-c4ccccc4)no3)c(=O)c3cc4c(cc32)OCO4)c(OC)c1 | 94%
56 | COc1ccc(NC(=O)Cn2c(SCc3cc(C)ccc3C)nc3ccncc32)c(OC)c1OC | 61%
57 | O=C(Nc1cccc(-c2nc3ccccc3o2)c1)c1cc([N+](=O)[O-])ccc1N1CCOCC1 | 42% (active)
58 | CCc1ccc2c(c1)C1(NN=C(c3ccccc3)S1)C(=O)N2 (stereo not given) | 0% (active)
59 | COc1cc(NC(=O)C(NS(=O)(=O)c2ccc3c(c2)CCCC(=O)N3)C(C)C)cc(OC)c1 (stereo not given) | 71%
60 | Cc1nn(C(=O)c2cccc([N+](=O)[O-])c2C)c(C)c1S(=O)(=O)N1CCCCCC1 | -2% (active)

Reference: PubChem BioAssay AID463173 (ICCB-Longwood Screening Facility, Harvard Medical School, 2010)
